From PubChem BioAssay (EPA / NIEHS)
Results filed as inconclusive are left out. Calls of active or inactive are those of the source. The calls were made as follows, unless noted: active = hit-call score of the fitted dose curve at least 0.9, where 1 is the maximum; inactive = score below 0.9.

Tests used:
[1] = CCTE_Shafer_MEA_dev_per_network_spike_spike_percent: CCTE's Neural Network Formation Assay for Percent of Spikes in a Network Spike, Shafer Lab (AID 2284054)
How it was run: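 Metric: fraction of spikes falling in a 0.05 s window at network-spike peaks. Recordings were made on days 5, 7, 9 and 12 and collapsed by trapezoidal AUC. Cultures were rat cortical neurons on MEA plates, dosed continuously from plating, re-dosed at media changes.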

[2] = CCTE_Shafer_MEA_dev_LDH: CCTE's Lactate Dehydrogenase Assay for Cytotoxicity in the Neural Network Formation Assay, Shafer Lab (AID 2284068; active = hit-call score of the fitted dose curve at least 0.9, where 1 is the maximum;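 also: exposure for twelve days from plating with re-dosing on DIV 5 and 9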)
How it was run: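 Rat cortical primary neurons, MEA culture; dosing day 0–12, full medium plus compound exchange DIV 5, 9. Read-out: LDH enzyme activity, spectrophotometric. DMSO = negative control/baseline; signal loss → cytotoxicity.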

[3] = CCTE_Shafer_MEA_dev_AB: CCTE's Alamar Blue Assay for Cytotoxicity in the Neural Network Formation Assay, Shafer Lab (AID 2284083; active = hit-call score of the fitted dose curve at least 0.9, where 1 is the maximum;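 also: resazurin reduction fluorescence as viability of cultured neurons; twelve days of exposure from plating with re-dosing on DIV 5 and 9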)
How it was run: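 Rat cortical primary cultures, 1.5 x 10^5 cells/well on MEA; continuous compound exposure over 12 days of network development, re-dosed with full medium change DIV 5 and 9. Alamar Blue fluorescence; loss of signal = cytotoxicity vs DMSO baseline.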

[4] = CCTE_Shafer_MEA_dev_mutual_information_norm: CCTE's Neural Network Formation Assay for Mutual Information Normalization, Shafer Lab (AID 2284091);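 as to AC50: mutual information between electrodes summarised as area under curve across four recording days; potency is for a decrease in mutual information relative to DMSO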
How it was run: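 Shared information across electrodes, tracked on days 5, 7, 9 and 12 of network development and collapsed as trapezoidal area under the curve. Rat cortical cultures were treated continuously from plating, with treatment renewed at feeds on DIV 5 and 9; DMSO baseline, negative-direction fit.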

[5] = CCTE_Shafer_MEA_dev_correlation_coefficient_mean: CCTE's Neural Network Formation Assay for Mean Correlation Coefficient, Shafer Lab (AID 2284093);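 as to AC50: well mean pairwise spike train correlation integrated as AUC over recording days 5 to 12; potency fitted for loss of correlation relative to DMSO vehicle wells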
How it was run: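 Rat cortical cultures, 1.5 x 10^5 cells/well, dosed from day 0 for 12 days. Spontaneous spikes recorded DIV 5/7/9/12; electrode-pair correlation coefficients averaged, AUC taken. Fit in loss direction vs DMSO.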

[6] = UKN2_HCS_IMR90_neural_migration: University of Konstanz (UKN) Leist Lab Neural Crest Cell Migration Assay in human induced IMR90 Pluripotent Stem Cells (UKN2) (AID 2284204); settings: actives raise or lower the signal
How it was run: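 High-content imaging of calcein-AM and Hoechst stained cells quantifies migration into a stopper-defined gap after 24 h compound exposure. Neural crest cells from IMR90 iPSC migrated 24 h in EGF/FGF N2-S medium before dosing; DMSO baseline.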

[7] = IUF_NPC1b_proliferation_BrdU_72hr: Leibniz Research Institute for Environmental Medicine (IUF) 72-hour Neural Progenitor Cell Bromodeoxyuridine (BrdU) Proliferation Assay (NPC1b) (AID 2284207)
How it was run: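 Human fetal cortex-derived (GW 16-19) neural progenitor spheres, 0.25-0.35 mm, one per well in EGF/FGF proliferation medium, exposed to compound for 72 h at 37C, pH 7.2-7.6. BrdU incorporation over the final 16 h read by luminescence ELISA, relative to DMSO.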

[8] = IUF_NPC1a_proliferation_area_72hr: Leibniz Research Institute for Environmental Medicine (IUF) 72-hour Neural Progenitor Cell Proliferation Area Assay (NPC1a) (AID 2284208)
How it was run: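 Single 0.25–0.35 mm human fetal neural progenitor spheres in proliferation medium with EGF and FGF, exposed 72 h from plating without renewal at 37C, pH 7.2-7.6. Sphere area growth measured by automated phase-contrast imaging, relative to DMSO.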

[9] = IUF_NPC1_viability_72hr: Viability Assessment at 72 hours in the Leibniz Research Institute for Environmental Medicine (IUF) Neural Progenitor Cell Proliferation Assay (NPC1) (AID 2284209)
How it was run: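 Viability was measured by resazurin-to-resorufin fluorescence (alamar blue) after 72 h of continuous exposure without compound renewal. Each well held one hNPC sphere (gestational week 16-19 fetal cortex, 0.25-0.35 mm) cultured in EGF/FGF proliferation medium at 37C and pH 7.2-7.6.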

[10] = CCTE_Mundy_HCI_Cortical_Synap_Neur_Matur_NeuriteSpotCountPerNeuriteLength: CCTE's Synaptogenesis and Neurite Maturation Assay in rat cortical cells for Neurite Spot Count per Neurite Length, Mundy Lab (AID 2284210)
How it was run: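 Synaptophysin spots per unit neurite length, measured by automated imaging of MAP2/synaptophysin/Hoechst-stained neurons. Cultures from rat cortex received chemical at DIV 7 with media change through DIV 12; glial growth arrested by AraC at DIV 5; DMSO baseline.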

[11] = CCTE_Mundy_HCI_Cortical_Synap_Neur_Matur_BPCount: CCTE's Synaptogenesis and Neurite Maturation Assay in rat cortical cells for Branch Point Count, Mundy Lab (AID 2284211)
How it was run: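 HCI read-out of branch points from MAP2/synaptophysin/Hoechst immunofluorescence; rat cortical cultures, AraC DIV 5, dosing DIV 7, fixed DIV 12; fit in positive direction vs DMSO baseline.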

[12] = CCTE_Mundy_HCI_Cortical_NOG_NeuriteCount: CCTE's Neurite Outgrowth Assay in rat cortical cells for Neurite Count, Mundy Lab (AID 2284212);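 also: cells fixed about two days after chemical exposure began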
How it was run: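 Rat cortical primary cells; compound added 2 h post-plating, 1/10 dilution of working solution. Anti-betaIII-tubulin/AF488 ICC; ArrayScan neurite count vs DMSO.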

[13] = CCTE_Mundy_HCI_Cortical_NOG_NeuriteLength: CCTE's Neurite Outgrowth Assay in rat cortical cells for Neurite Length, Mundy Lab (AID 2284213);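 as to AC50: neurites imaged about 48 to 50 h after chemical exposure began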
How it was run: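 First, rat primary cortical cells were plated and, 2 h later, given test chemical as a 1/10 dilution. Finally, βIII-tubulin immunostaining enabled automated imaging of neurite length.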

[14] = CCTE_Mundy_HCI_Cortical_Synap_Neur_Matur_NeuriteLength: CCTE's Synaptogenesis and Neurite Maturation Assay in rat cortical cells for Neurite Length, Mundy Lab (AID 2284214)
How it was run: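 Neurite length quantified by automated high-content imaging of MAP2, synaptophysin and Hoechst staining. Rat cortical cells received chemical from DIV 7 to DIV 12 […], glial growth arrested by AraC at DIV 5; DMSO baseline.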

[15] = UKN5_HCS_SBAD2_cell_viability: Viability Assessment in the University of Konstanz (UKN) Leist Lab Neurite Outgrowth Assay in human iPSC-derived immature Dorsal Root Ganglia Neurons (UKN5) (AID 2284056)
How it was run: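 iPSC-derived immature peripheral neurons (SBAD2) seeded on Matrigel with CHIR99021, SU5402 and DAPT, dosed 1 h later for 24 h. Viability from Hoechst H-33342 and calcein-AM live staining, high-content imaging; bidirectional fit versus DMSO.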

[16] = UKN5_HCS_SBAD2_neurite_outgrowth: University of Konstanz (UKN) Leist Lab Neurite Outgrowth Assay in human iPSC-derived immature Dorsal Root Ganglia Neurons (UKN5) (AID 2284070); settings: actives raise or lower the signal
How it was run: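 Neurite area from calcein-AM high-content images after 24 h exposure (staining included), with H-33342 for viability, fitted both directions against DMSO. Cells: thawed immature SBAD2 peripheral neurons, 100.000 cells/cm2, with CHIR99021, SU5402, DAPT; dosing 1 h after seeding.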

[17] = UKN4_HCS_LUHMES_neurite_outgrowth: University of Konstanz (UKN) Leist Lab Neurite Outgrowth Assay in human LUHMES cells (UKN4) (AID 2284206); settings: actives raise or lower the signal
How it was run: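 After 24 h compound treatment beginning shortly after replating of 2-day-differentiated LUHMES cells, calcein-AM and H-33342 live staining allowed high-content imaging of neurite area and viability. Fitted bidirectionally against DMSO.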

[18] = CCTE_Shafer_MEA_acute_AB: CCTE's Alamar Blue Assay for Cytotoxicity in the Neural Acute Assay, Shafer Lab (AID 2284069; active = hit-call score of the fitted dose curve at least 0.9, where 1 is the maximum;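 also: active compounds lower the viability signal compared with DMSO wells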)
How it was run: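 Read-out: resazurin fluorescence (ex 544, em 590 nm) after CTB reagent at 1:6 dilution in fresh media. Cells: primary rat cortical neuron networks, DIV 13 or 15, chemically exposed on MEA plates; DMSO as negative control/baseline.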

[19] = CCTE_Shafer_MEA_acute_LDH: CCTE's Lactate Dehydrogenase Assay for Cytotoxicity in the Neural Acute Assay, Shafer Lab (AID 2284086; active = hit-call score of the fitted dose curve at least 0.9, where 1 is the maximum;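 also: active means LDH release rises above DMSO vehicle level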)
How it was run: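 LDH released during 40 min compound exposure of primary rat cortical cultures, quantified by absorbance at 490 nm in collected medium. Fitting direction positive versus DMSO vehicle.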

DIO3 (gene 1735) = test: CCTE_GLTED_hDIO3: CCTE's human Deiodinase 3 (DIO3) Inhibition Assay, Great Lakes Toxicology and Ecology Division (GLTED) Lab (AID 2284055; active = hit-call score of the fitted dose curve at least 0.9, where 1 is the maximum;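 also: potency is for inhibition seen as loss of released iodide signal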)
How it was run: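 Inhibition is read as reduced iodide release, measured spectrophotometrically by the Sandell-Kolthoff cerium/arsenic reaction. Adenovirus-expressed human DIO3 enzyme is exposed to chemical for 3 h, n=3 plates. Iodinated chemicals, nitrite, iron or thiocyanate may interfere.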

Measured: AC50

CC(C)c1c(C(=O)Nc2ccccc2)c(-c2ccccc2)c(-c2ccc(F)cc2)n1CC[C@@H](O)C[C@@H](O)CC(=O)O
active: [1] 0.00821 µM | [2] 0.00148 µM | [3] 0.0258 µM | [4] 0.00793 µM | [5] 0.00805 µM | [7] 1.7 µM | [10] 6.94 µM | [11] 0.779 µM | [12] 0.158 µM | [13] 0.145 µM | [14] 2.82 µM
inactive: [6] | [8] | [9]

Nc1ccn([C@@H]2O[C@H](CO)[C@@H](O)C2O)c(=O)n1 (stereo partly specified)
active: [1] 0.119 µM | [2] 1 µM | [16] 0.611 µM | [3] 0.969 µM | [4] 0.0744 µM | [5] 0.0919 µM | [13] 5.88 µM | [14] 17.1 µM
inactive: [15] | [6] | [17] | [10]

OCC(CO)(CBr)CBr
inactive: [18] | [19]

CCCCCCCCCCCCOC(=O)c1cc(O)c(O)c(O)c1
active: DIO3 (gene 1735) 6.66 µM

NC(C(F)(F)F)C(F)(F)F
inactive: [1] | [3] | [4] | [5]

CN(Cc1cnc2nc(N)nc(N)c2n1)c1ccc(C(=O)N[C@@H](CCC(=O)O)C(=O)O)cc1
inactive: [10] | [12] | [13]
active: [1] 0.0253 µM | [2] 0.00802 µM | [3] 0.0389 µM | [4] 0.0191 µM | [5] 0.0189 µM | [11] 0.0449 µM | [14] 0.0328 µM

Oc1c(Cl)cc(Cl)cc1Sc1cc(Cl)cc(Cl)c1O
inactive: [18] | [19]

CCC(C)c1ccccc1O (stereo unspecified)
inactive: [18]

CC(=O)Nc1ccc(O)cc1
inactive: [1] | [2] | [18] | [3] | [19] | [4] | [5] | [7] | [8] | [9] | [10] | [13] | [14]

Oc1ccc(Cc2ccccc2O)cc1
inactive: [18] | [19]

O=C(C=C(O)C(F)(F)F)C(F)(F)F
inactive: [1] | [2] | [4] | [5]

O=C(O)C(F)(F)OC(F)(F)C(F)(F)OC(F)(F)C(F)(F)OC(F)(F)C(F)(F)C(F)(F)C(F)(F)F
active: DIO3 (gene 1735) 37.1 µM
inactive: [1] | [2] | [3] | [4] | [5]
